# Assay outcomes deposited in PubChem by National Center for Advancing Translational Sciences (NCATS).
# Most compounds without a hit are left out; they make up all but 12% or so of the library.
# PI5P4Ka inh: qHTS for Inhibitors of phosphatidylinositol 5-phosphate 4-kinase (PI5P4K) | Phosphatidylinositol 5-phosphate 4-kinase type-2 alpha (Homo sapiens), P48426 | PI5P4Kalpha enzyme, ADP-Glo luminescence, 60 min; stronger effect = lower value | max response, % | actives 1.2% (n = 330,000) | AID 652105, 2013; active = max response of -50% or lower; inconclusive = between -30% and -50%; inactive = -30% or higher; also: value at the top dose of about 77 µM; % is scaled to controls: 0 for no effect and ±100 for the full control effect
# Target sequence (P48426 whole entry, looked up): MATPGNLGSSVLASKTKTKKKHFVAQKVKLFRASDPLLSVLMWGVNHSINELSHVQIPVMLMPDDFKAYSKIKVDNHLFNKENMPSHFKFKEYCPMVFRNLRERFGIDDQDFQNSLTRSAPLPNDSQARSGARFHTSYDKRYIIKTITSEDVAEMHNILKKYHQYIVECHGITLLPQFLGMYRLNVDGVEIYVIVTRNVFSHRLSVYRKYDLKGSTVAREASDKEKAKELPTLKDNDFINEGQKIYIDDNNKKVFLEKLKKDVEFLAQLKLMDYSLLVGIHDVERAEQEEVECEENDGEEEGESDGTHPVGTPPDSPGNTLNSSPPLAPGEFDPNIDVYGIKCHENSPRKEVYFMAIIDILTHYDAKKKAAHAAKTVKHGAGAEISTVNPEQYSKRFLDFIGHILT
#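 Enzyme plus substrate dispensed, test compounds pinned in, then ATP (5 microM final) added. After 60 min at RT, ADP-Glo reagent 1 for 45 min and reagent 2 for 30 min preceded luminescence imaging.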
# BAZ2B inh: qHTS Assay for Inhibitors of BAZ2B; AID 504333, 2011; Potency, µM (top dose mostly 114 µM), without a hit: top-dose activity change, negative = inhibition, usual class: inhibitors; Bromodomain adjacent to zinc finger domain protein 2B (Homo sapiens), Q9UIF8; actives 4.4% (n = 360,000); AlphaScreen BAZ2B-H3K14Ac peptide displacement; also: potency is read from the fitted curve at half-maximal effect; % is scaled to controls: 0 for no effect and ±100 for the full control effect; nearly all actives have a fitted effect of over 60% in size
#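 AlphaScreen displacement of biotin-H3(5-23)K14Ac peptide (50 nM final) from BAZ2B (50 nM final) in PBS pH 7.4, 0.01% Tween-20; complex preformed 30 min RT, then compounds (top 110 uM) 30 min RT, beads 20 min dark.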
# G9a block: qHTS Assay for Inhibitors of Histone Lysine Methyltransferase G9a | Histone-lysine N-methyltransferase EHMT2 (Homo sapiens), Q96KQ7 | G9a H3K9 monomethylation, AlphaScreen, 2 h | Potency, µM (top dose mostly 102 µM), for inactives: at the highest dose activity, negative = inhibition, usual class: inhibitors | actives 8.8% (n = 350,000) | AID 504332, 2011; also: potency is read from the fitted curve at half-maximal effect; % is scaled to controls: 0 for no effect and ±100 for the full control effect; nearly all actives have a fitted effect of over 75% in size
#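 G9a (20 nM) preincubated 15 min RT with compounds, then 500 nM biotinylated H3K9 peptide and 20 uM SAM added; 2 h RT reaction. Monomethyl-H3K9 product detected by AlphaScreen with anti-H3K9me1 antibody, streptavidin donor and anti-rabbit IgG acceptor beads.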
# HP1b chromo inh: HTS for Inhibitors of HP1-beta Chromodomain Interactions with Methylated Histone Tails. Chromobox protein homolog 1 (Homo sapiens), P83916. AlphaScreen HP1-beta / biotin-H3K9me3 peptide binding. Potency, µM (highest dose often 114 µM), for the others: at the top dose activity change, negative = inhibition, actives largely listed as inhibitors. actives 0.56% (n = 390,000). AID 540317, 2011; also: potency is read from the fitted curve at half-maximal effect; nearly all actives have a fitted effect of over 70% in size
# Target sequence (P83916 whole entry, looked up): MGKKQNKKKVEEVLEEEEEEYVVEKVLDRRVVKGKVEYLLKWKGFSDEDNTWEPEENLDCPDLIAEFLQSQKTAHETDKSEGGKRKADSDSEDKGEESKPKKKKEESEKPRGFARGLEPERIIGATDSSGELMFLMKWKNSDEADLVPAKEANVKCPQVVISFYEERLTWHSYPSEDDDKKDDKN
#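 Compound inhibition of the preformed complex between 50 nM HP1-beta and 50 nM biotinylated H3K9me3 peptide was read by AlphaScreen. Buffer was PBS pH 7.4 with 0.01% Tween-20. Incubations ran 30 min at room temperature, with 10 ug/mL donor/acceptor beads.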
# PLK1 PBD block: qHTS for Inhibitors of PLK1-PDB (polo-like kinase 1 - polo-box domain): Primary Screen; Potency, µM, inactives show max response, negative = inhibition, hits mostly inhibitors; AID 720504, 2013; Plk1 PBD binding of FITC phosphopeptide, fluorescence polarization; actives 2.8% (n = 360,000); Serine/threonine-protein kinase PLK1 (Homo sapiens), P53350; also: potency is read from the fitted curve at half-maximal effect; series mostly up to about 57 µM; % is scaled to controls: 0 for no effect and ±100 for the full control effect; nearly all actives have a fitted effect of over 65% in size
# JMJD2A Tudor: qHTS Assay for Inhibitors of JMJD2A-Tudor Domain; Potency, µM (titrated, usually from 114 µM), for inactives: at the highest dose activity change, negative = inhibition, usual class: inhibitors; Lysine-specific demethylase 4A (Homo sapiens), O75164; AlphaScreen JMJD2A-Tudor / H3K4me3 peptide binding; actives 4.4% (n = 390,000); AID 504339, 2011; also: potency is read from the fitted curve at half-maximal effect; % is scaled to controls: 0 for no effect and ±100 for the full control effect; nearly all actives have a fitted effect of over 50% in size
# Starred values were filed as active, the others as inactive; ? = inconclusive; nt = no result shown; ! = a repeat was not active; [ ] = another dose, or the depositor's remark. Unless noted, calls follow the shape of the dose curve; as a rule, active = well fitted curve in the direction sought with a large enough effect; inconclusive = small, poorly fitted or top-dose-only effect, or another doubt; inactive = no such curve, though single readings can be large; an effect the other way counts as inactive or inconclusive.
SMILES,PI5P4Ka inh,BAZ2B inh,G9a block,HP1b chromo inh,PLK1 PBD block,JMJD2A Tudor
O=C(CNC(=O)c1ccc(F)cc1)N/N=C/c1ccc(O)c([N+](=O)[O-])c1,-65*,-3%,?,9%,4%,-15%
Cc1ccccc1NS(=O)(=O)c1ccc2[nH]cc(C(=O)N(C)Cc3ccco3)c(=O)c2c1,-14,56µM*,nt,-29%,-10%,?
CC(C)NC(=O)CSc1nc(Cc2cccs2)nc2ccccc12,nt,1%,25µM*,27%,-18%,-31%
CCC1CCCCN1C(=O)COc1ccccc1NC(C)=O (stereo not drawn),-3,-16%,45µM*,14%,-8%,-12%
CCCCCCSc1nnc(-c2cnn(-c3ccccc3)c2-n2cccc2)n1C,0,-29%,40µM*,9%,-6%,-17%
CC(C)CN(Cc1cc(=O)oc2cc(-c3ccccc3)c(O)cc12)CC(C)C,-3,1%,35%,12%,30µM*,-4%[11.4 µM]
Cc1ccc(CNC(=O)CCCCCn2c(=O)c3sccc3n(CC(=O)N(C)c3ccccc3)c2=O)cc1,nt,-1%,3%[59 µM],6%,nt,-21%
COc1ccc(C2c3c(ncn(CCCO)c3=N)Oc3ccc4ccccc4c32)cc1OC (stereo not drawn),4,?,?,8%,-24%,-26%
COc1ccc(S(=O)(=O)N2CCC(C(=O)NCCC(=O)Nc3cccc(Cl)c3)CC2)cc1,?,-22%,-6%,23%,6.7µM*,16µM*
CCn1c(/C=C/c2ccc(O)c(O)c2)nc2ccccc2c1=O,?,71µM*,nt,?,5%,56µM*
CC1(C)CC(=O)C(C=NCCCN2CCOCC2)=C(O)C1,-7,-2%,0%,3%,30µM*,-9%[11.4 µM]
COc1ccccc1N1CCN(C(=O)c2sc3nc(-c4ccc(F)cc4)cn3c2C)CC1,-2,?,28µM*,6%,-5%,-32%
Cc1ccc(C)c(N2CCN(c3ccc([N+](=O)[O-])cn3)CC2)c1,13,-11%,5%,11%,3%,-32%
Cc1c(C(=O)Nc2ccccc2)sc2nc(-c3cc4cc(Cl)ccc4oc3=O)[nH]c(=O)c12,nt,-6%,-6%[59 µM],18%,nt,-21%
CC(C)CNC(=O)N1c2ccccc2Sc2ccccc21,-7,0%,21%,39%,-3%,3%
CCCC(C(=O)NCC1CCCO1)N(Cc1ccco1)C(=O)CNS(=O)(=O)c1ccc(F)cc1 (stereo not drawn),-29,-3%,-26%[12.7 µM],0%,15µM*,-3%[11.4 µM]
O=C(Nc1nnc(-c2ccco2)o1)c1ccc(S(=O)(=O)N2CCCC2)cc1,-5,nt,?,48%,0%,-8%
CC(C)NC[C@H](O)c1ccc(O)c(O)c1,-2,12%,8.9µM*!,12%,-8%,-15%
O=C(Nc1ccccc1)Nc1nncs1,-14,-14%,-8%,5%,30µM*,-8%[11.4 µM]
Cc1csc(N/N=C\c2cccnc2)n1,-3,nt,45µM*,9%,-16%,-14%[11.4 µM]
Cc1ccc(-n2nc(C(=O)c3ccccc3)n3c(=O)c(Cc4ccccc4)nnc23)cc1,1,nt,nt,6%,-2%,-20%
C/C(=N\NS(=O)(=O)c1ccc(Cl)c([N+](=O)[O-])c1)c1ccc(C)o1,-3,79µM*,-36%[12.7 µM],43%,?,?
Cc1nc(C(=O)NNC(=O)c2ccccc2)c(C(F)(F)F)o1,1,-33%,4.5µM*,55%,-9%,?
CCOC(=O)CC(NC(=O)c1cc2cccc(OC)c2oc1=O)c1cccc([N+](=O)[O-])c1 (stereo not drawn),4,2%,32µM*,-7%,0%,?
COc1ccc(CCN(C)C(=O)C2CCN(Cc3ccccc3)CC2)cc1OC,3,12%,11%,?,-4%,22µM*
SMILES,PI5P4Ka inh,BAZ2B inh,G9a block,HP1b chromo inh,PLK1 PBD block,JMJD2A Tudor
O=C(CCC1N=C2c3ccccc3N=C(SCc3ccccc3F)N2C1=O)NCc1ccc(F)cc1 (stereo not drawn),nt,-4%,-5%[59 µM],24%,nt,-25%
Cn1ccc2cc(S(=O)(=O)N3CCC(C(=O)NCCc4ccccc4)CC3)ccc21,nt,5%,6%[59 µM],23%[57 µM],nt,8%
COc1cccc(C(=O)/C=C/Nc2ccc(S(=O)(=O)Nc3cc(OC)nc(OC)n3)cc2)c1,-16,?,79µM*,16%,-22%,-20%
CC1CCC(CN2C(Nc3ccccc3)=NC[C@@H]2C)CC1 (stereo partly drawn),-3,-4%,18%,13%,?,-17%
O=C(NNS(=O)(=O)c1ccc(F)cc1)c1cccc(O)c1,2,8%,nt,12%,-5%,25µM*
NC1=NC(c2cccc(Cl)c2)N(CCc2ccc(F)cc2)C(N)=N1 (stereo not drawn),1,-21%,-4%,4%,-8%,-9%
CCCCN(C(=O)CSc1nnc(-c2ccc(OC)cc2)n1CC)c1c(N)n(Cc2ccccc2)c(=O)[nH]c1=O,-2,8%,5%[59 µM],14%,-17%,-14%
COCCNC(=O)c1ccc(C(=O)NCCOC)s1,nt,2%,10%[12.7 µM],6%,-9%,-11%
CCn1c(SCC(=O)NC2CCCCC2)nnc1-c1ccco1,-4,6%,9%,-10%,-8%,-11%
Cc1ccnc(NC(c2ccccc2F)c2ccc3cccnc3c2O)c1 (stereo not drawn),nt,25µM*,?,7%,nt,13µM*
Nc1c(S(=O)(=O)c2cccs2)c2nc3ccccc3nc2n1CCc1ccccc1,nt,-2%,7%[59 µM],nt,nt,nt
CCOc1cc(CNc2ccc(O)cc2)ccc1OCc1ccc(Cl)cc1Cl,-7,?,?,-38%,-21%,79µM*
COc1ccc(OC)c(Nc2nc(NCCC(C)C)nc(N)c2[N+](=O)[O-])c1,-3,-32%,?,-25%,-1%,?
COC(=O)c1ccccc1-c1cn(C)c2ccccc2c1=O,27,-37%,0%,24%,2%,2%
N#Cc1nc(COc2ccc(Cl)cc2)oc1NCc1ccc2c(c1)OCO2,14,?,28µM*,?,0%,-14%
O=C(NCCCO)Nc1ccc2nc(-c3ccco3)c(-c3ccco3)nc2c1,nt,3.5µM*,1.8µM*,nt,nt,nt
Cc1ccc(C)c(NC(=O)CCn2cnnn2)c1,1,-10%,-9%,11%,30µM*,-27%
Cc1cccc(NC(=O)c2cc(-c3ccco3)nc3ccccc23)n1,5,?,32µM*,34%,-13%,-26%
N=C1SC(c2ccccc2)C(=O)N1c1ncc(Cc2ccccc2)s1 (stereo not drawn),-56*,-3%,8%[59 µM],32%,-20%,-19%
